Measured values as given in PubChem BioAssay (NCATS).
Results filed as inconclusive are left out. Calls of active or inactive are those of the source. Unless noted, the call rests on the fitted dose curve; in most records, active means well fitted curve in the direction sought with a large enough effect; inconclusive means small, poorly fitted or top-dose-only effect, or another doubt; inactive means no such curve, though single readings can be large; an effect the other way counts as inactive or inconclusive.

Columns and labels:
[1] = target: Lysosomal acid glucosylceramidase (Homo sapiens) (UniProt P04062); assay: Glucocerebrosidase-p2 (AID 348; in the data active means potency below about 10 µM; further: potency means the concentration at half of the fitted maximal effect); conditions: purified GBA, blue fluorogenic substrate, 40 min
Procedure, shortened: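 Compounds titrated from 0.6 nM upwards against 0.2 nM enzyme in pH 5.9 citric acid/KH2PO4, taurocholate, tween-20; blue fluorogenic substrate 80 uM, 40 min room temperature, stopped and read Ex 365/Em 440 for AC50.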

[2] = target: Cytochrome P450 1A2 (Homo sapiens) (UniProt P05177); assay: p450-cyp1a2 (AID 410; calls by dose curve; further: potency means the concentration at half of the fitted maximal effect); conditions: recombinant CYP1A2, luciferin-ME demethylation, luminescence; series mostly up to 57 µM
Procedure, shortened: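 20nM CYP1A2 with 100uM Luciferin-ME (at Km) in 100mM KPO4; compound preincubated 10 min, NADPH regeneration added, 60 min at room temperature. Luciferin quantified by luminescence after detection reagent; normalized to 57 uM furafylline.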

[3] = NFAT Signaling Pathway (AID 444; active means well fitted curve in either direction with a large enough effect, not every such curve was filed as active;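 further: carbachol stimulus at about its EC50 of 1 µM final; on the % scale 0 is the no-effect control and ±100 the full control effect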); conditions: Jurkat NFAT-bla M1, carbachol, beta-lactamase ratio, 5 h; at 7.69 µM (top of the series) unless noted
Procedure, shortened: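 Jurkat cells carrying an NFAT-driven β-lactamase reporter and co-transfected muscarinic M1 receptor were treated with compound plus carbachol (1 uM final, an EC50 level) for 5 h at 37 °C. CCF4 loading followed for 1 h at RT; 460/530 nm ratio gave %activity.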

[4] = Stat Signaling Pathway (AID 446; active means well fitted curve in either direction with a large enough effect, not every such curve was filed as active;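 further: ME-180 cervical cancer cells given 40 pM IL-6 alongside compound; SIE-controlled beta-lactamase reporter measured as 460/530 nm FRET emission ratio; on the % scale 0 is the no-effect control and ±100 the full control effect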); conditions: ME-180 SIE beta-lactamase reporter, IL-6 stimulated, 5 h; at 7.69 µM (top of the series) unless noted
Procedure, shortened: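 Reporter line: ME-180 cervical carcinoma, SIE-beta-lactamase. Treatment: compound with 40 pM IL-6, 5 hrs, 37 C, in low-serum OPTI-MEM with 10 mM HEPES pH 7.3. Detection: 460/530 nm fluorescence.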

[5] = target: Glucocorticoid receptor (Homo sapiens) (UniProt P04150); assay: GR-GFP Redistribution (AID 450;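 active means compounds whose dose series gives a full or clear partial fitted curve of increased nuclear translocation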; further: potency means the concentration at half of the fitted maximal effect); conditions: U2OS GR-GFP nuclear translocation, laser cytometry, 2 h
[6] = target: Glucocorticoid receptor (Homo sapiens) (UniProt P04150); assay: GR-EFC Redistribution (AID 451; calls by dose curve; further: potency means the concentration at half of the fitted maximal effect); conditions: CHO-K1 GR-EFC translocation, beta-gal luminescence, 2 h
Procedure, shortened: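 CHO-K1 cells stably expressing nuclear-localized β-gal enzyme acceptor and GR fused C-terminally to the enzyme donor fragment; ligand-driven nuclear translocation restores β-gal by complementation. Compounds titrated up to 46 uM final, 2 h at 37 °C; luminescence read.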

[7] = target: Mitogen-activated protein kinase 10 (Mus musculus) (UniProt Q61831); assay: JNK3 AlphaScreen Assay (AID 530; active means well fitted curve in either direction with a large enough effect, not every such curve was filed as active;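 further: kinase came from lysate of stimulated human HepG2 cells; signal reports phosphorylation of biotinylated GST-cJun 1-79 at Ser73 with 10 µM ATP; on the % scale 0 is the no-effect control and ±100 the full control effect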); conditions: JNK3 lysate, c-Jun phosphorylation; series mostly up to 57.1 µM
Procedure, shortened: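 Inhibitors reduce antibody binding to phosphorylated biotin-cJun, lowering AlphaScreen luminescence. Lysates from HepG2 cells pre-activated by IL-1beta plus TNF-alpha supplied JNK3; compounds were titrated.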

[8] = target: 3',5'-cyclic-AMP phosphodiesterase 4B (Homo sapiens) (UniProt Q07343); assay: qHTS Assay for Inhibitors of PDE-IV (AID 607; active means well fitted activation curve with a large enough effect in the main read-out, with a control signal flat, not every such curve was filed as active; further: % of control where 0% means no effect); conditions: HEK293 ACTOne CNG channel cells, membrane potential fluorescence; series mostly up to 22.9 µM
Procedure, shortened: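 Cell-based read-out of cAMP via a modified cyclic nucleotide-gated channel and membrane potential dye (535/590 nm) in HEK293 cells expressing PDE4 endogenously. Compounds tested up to 22.9 uM final; 100 uM RO 20-1724 reference.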

[9] = target: Cytochrome P450 3A4 (Homo sapiens) (UniProt P08684); assay: qHTS Assay for Activators of Cytochrome P450 3A4 (AID 885); conditions: recombinant CYP3A4, Luciferin-PPXE luminescence, 60 min; series mostly up to 57.1 µM; further: nearly all actives have a fitted effect of over 65% in size
Procedure, shortened: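 Signal was normalized against complete inhibition by 57 uM ketoconazole. The reaction used 20nM CYP3A4 with 25uM Luciferin-PPXE, 10-min compound preincubation and a 60-min NADPH-supported step at RT.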

[10] = target: Dual specificity protein kinase CLK4 (Homo sapiens) (UniProt Q9HAZ1); assay: qHTS Assay for Inhibitors of CDC-like Kinase 4 (Kinase-Glo Assay) (AID 1770); conditions: recombinant Clk4, Kinase-Glo ATP depletion luminescence; series mostly up to 66.7 µM; further: nearly all actives have a fitted effect of over 65% in size; further: potency means the concentration at half of the fitted maximal effect
Procedure, shortened: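 Clk4 25 nM, RS peptide 100 uM, ATP 1 uM, pH 7.5 Tris, 10 mM MgCl2, 2.5 mM DTT; 4.5 h RT; ATP depletion read by Kinase-Glo luminescence.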

[11] = target: Dual specificity protein kinase CLK4 (Homo sapiens) (UniProt Q9HAZ1); assay: qHTS Assay for Inhibitors of CDC-like Kinase 4 (ADP-Glo Assay) (AID 1771); conditions: recombinant CLK4, ADP-Glo luminescence; series mostly up to 80 µM; further: nearly all actives have a fitted effect of over 70% in size; further: potency means the concentration at half of the fitted maximal effect
Procedure, shortened: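 25 nM Clk4 with 100 uM RS repeat peptide and 1 uM ATP (final) in buffer with 2 mM MgCl2, 0.5 mM EGTA, 2.5 mM DTT, 0.01% Triton X-100; 1 h at room temperature; ADP-Glo luminescence for ADP formed.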

[12] = target: Dual specificity protein kinase CLK4 (Homo sapiens) (UniProt Q9HAZ1); assay: qHTS Assay for Inhibitors of CDC-like Kinase 4 (ADP-FP Assay) (AID 1795); conditions: Transcreener ADP fluorescence polarization; series mostly up to 50 µM; further: nearly all actives have a fitted effect of over 60% in size; further: potency means the concentration at half of the fitted maximal effect
Procedure, shortened: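 Kinase activity was followed as ADP output, converted from fluorescence polarization with a calibration curve. Reactions ran one hour at low ATP (1 uM) with RS peptide substrate.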

[13] = target: Ubiquitin carboxyl-terminal hydrolase 1 (Homo sapiens) (UniProt O94782); assay: Inhibitors of USP1/UAF1: Pilot qHTS (AID 504865); conditions: purified USP1/UAF1, Ub-rhodamine cleavage fluorescence; series mostly up to 54.9 µM;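 further: rhodamine fluorescence freed from ubiquitin-rhodamine substrate followed over time; top concentration of the series differs between compounds; on the % scale 0 is the no-effect control and ±100 the full control effect; nearly all actives have a fitted effect of over 35% in size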
Procedure, shortened: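 Enzyme-free wells gave the negative control, while test wells held 1nM USP1/UAF1 preincubated with compound for 15 min at room temperature. Ub-Rho at 150nM final started the reaction, and fluorescence at 480/540 nm was recorded kinetically.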

[14] = Primary qHTS for small molecule stabilizers of the endoplasmic reticulum resident proteome: Secreted ER Calcium Modulated Protein (SERCaMP) assay (AID 1508630); conditions: SH-SY5Y GLuc-SERCaMP (Gaussia luciferase released on ER calcium loss) secretion, thapsigargin, luminescence; series mostly up to 38.4 µM; further: on the % scale 0 is the no-effect control and ±100 the full control effect
Procedure, shortened: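 GLuc-SERCaMP-expressing SH-SY5Y cells, pretreated 16 h with compound, are challenged with thapsigargin to empty ER calcium stores; after 4 h, coelenterazine is added directly to the medium and luminescence is imaged.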

[15] = target: Cytochrome P450 2C9 (Homo sapiens) (UniProt P11712); assay: qHTS Assay for Inhibitors and Substrates of Cytochrome P450 2C9 (AID 883); conditions: recombinant CYP2C9, luciferin-H luminescence, 60 min; series mostly up to 57.1 µM; further: potency means the concentration at half of the fitted maximal effect; nearly all actives have a fitted effect of over 60% in size
Procedure, shortened: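 CYP2C9 deoxyluciferin hydroxylation, 37C, 60 min with NADPH regeneration; 10nM enzyme, 100uM Luciferin-H (KM). Glo detection reagent stopped reaction; luminescence normalized to sulphaphenazole (57uM) full inhibition.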

[16] = target: Cytochrome P450 3A4 (Homo sapiens) (UniProt P08684); assay: qHTS Assay for Inhibitors and Substrates of Cytochrome P450 3A4 (AID 884); conditions: recombinant CYP3A4, Luciferin-PPXE luminescence; series mostly up to 57.1 µM; further: potency means the concentration at half of the fitted maximal effect; nearly all actives have a fitted effect of over 50% in size
Procedure, shortened: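 20 nM human CYP3A4 with 25 uM Luciferin-PPXE (at KM) in 200 mM KPO4, preincubated 10 min with compound; NADPH regeneration started a 60 min RT reaction. Luciferin detected by luminescence, normalized to 57 uM ketoconazole as full inhibition.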

[17] = target: Cytochrome P450 2C19 (Homo sapiens) (UniProt P33261); assay: qHTS Assay for Inhibitors and Substrates of Cytochrome P450 2C19 (AID 899); conditions: recombinant CYP2C19, luciferin-H EGE luminescence; series mostly up to 57.1 µM; further: potency means the concentration at half of the fitted maximal effect; nearly all actives have a fitted effect of over 60% in size
Procedure, shortened: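 In 50mM KPO4, the reaction held 5nM enzyme and KM-level (10uM) Luciferin-H EGE; it ran 60 min at 37C after NADPH regeneration and a 10 min compound preincubation. Luminescence values were scaled to 57uM ketoconazole as complete inhibition.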

[18] = qHTS Assay for Identification of Small Molecule Agonists for Hypoxia Response Element Signaling Pathway (AID 914; active means well fitted activation curve with a large enough effect in the signal ratio, with a control signal flat, not every such curve was filed as active; the % refers to the signal ratio; further: potency means the concentration at half of the fitted maximal effect); conditions: ME-180 (cervical carcinoma) HRE-bla reporter, beta-lactamase ratio, CoCl2, 17 h; activation: active compounds read high
Procedure, shortened: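 HRE-bla ME-180 cells with beta-lactamase reporter under hypoxia response element, compounds with EC50 CoCl2 for 17 hours at 37 C. CCF4 substrate, 460nm/530nm emission ratio gave %Activity; AC50 from titration series.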

Chain of Dual specificity protein kinase CLK4 (Homo sapiens) (Q9HAZ1 whole entry, looked up): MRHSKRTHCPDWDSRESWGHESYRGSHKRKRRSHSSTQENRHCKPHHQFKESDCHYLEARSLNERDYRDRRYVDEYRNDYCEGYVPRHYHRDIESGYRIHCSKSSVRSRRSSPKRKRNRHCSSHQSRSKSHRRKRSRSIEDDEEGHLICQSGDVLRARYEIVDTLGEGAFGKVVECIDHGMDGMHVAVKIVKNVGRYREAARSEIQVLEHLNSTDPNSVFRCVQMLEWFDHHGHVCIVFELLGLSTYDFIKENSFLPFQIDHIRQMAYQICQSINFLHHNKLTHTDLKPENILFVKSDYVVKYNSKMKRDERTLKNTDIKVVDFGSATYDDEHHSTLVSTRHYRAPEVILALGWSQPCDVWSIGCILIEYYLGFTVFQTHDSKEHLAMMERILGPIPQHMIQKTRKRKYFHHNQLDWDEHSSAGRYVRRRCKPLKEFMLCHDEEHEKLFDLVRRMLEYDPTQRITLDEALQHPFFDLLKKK
Chain of Glucocorticoid receptor (Homo sapiens) (P04150 whole entry, looked up, the tested form may be a part): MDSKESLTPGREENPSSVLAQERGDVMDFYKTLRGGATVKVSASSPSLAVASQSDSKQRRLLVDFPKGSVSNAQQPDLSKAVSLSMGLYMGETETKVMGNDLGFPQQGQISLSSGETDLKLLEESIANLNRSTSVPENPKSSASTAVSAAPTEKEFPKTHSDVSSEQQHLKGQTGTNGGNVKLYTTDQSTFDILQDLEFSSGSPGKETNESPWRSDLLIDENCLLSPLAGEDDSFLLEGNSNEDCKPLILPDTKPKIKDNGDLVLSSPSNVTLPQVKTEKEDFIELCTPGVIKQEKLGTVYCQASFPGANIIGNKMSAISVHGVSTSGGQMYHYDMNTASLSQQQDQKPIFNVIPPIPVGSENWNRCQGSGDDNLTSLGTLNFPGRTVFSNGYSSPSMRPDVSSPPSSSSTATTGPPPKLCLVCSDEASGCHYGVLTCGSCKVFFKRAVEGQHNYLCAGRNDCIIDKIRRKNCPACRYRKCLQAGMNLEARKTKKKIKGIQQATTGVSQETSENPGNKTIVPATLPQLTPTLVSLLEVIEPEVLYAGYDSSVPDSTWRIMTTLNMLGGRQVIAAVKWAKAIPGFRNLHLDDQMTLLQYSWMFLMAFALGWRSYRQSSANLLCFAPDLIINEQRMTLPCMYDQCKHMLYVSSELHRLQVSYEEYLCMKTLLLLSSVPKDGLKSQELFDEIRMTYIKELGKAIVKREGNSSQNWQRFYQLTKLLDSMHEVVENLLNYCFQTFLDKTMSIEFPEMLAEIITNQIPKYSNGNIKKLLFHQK
Chain of 3',5'-cyclic-AMP phosphodiesterase 4B (Homo sapiens) (Q07343 whole entry, looked up): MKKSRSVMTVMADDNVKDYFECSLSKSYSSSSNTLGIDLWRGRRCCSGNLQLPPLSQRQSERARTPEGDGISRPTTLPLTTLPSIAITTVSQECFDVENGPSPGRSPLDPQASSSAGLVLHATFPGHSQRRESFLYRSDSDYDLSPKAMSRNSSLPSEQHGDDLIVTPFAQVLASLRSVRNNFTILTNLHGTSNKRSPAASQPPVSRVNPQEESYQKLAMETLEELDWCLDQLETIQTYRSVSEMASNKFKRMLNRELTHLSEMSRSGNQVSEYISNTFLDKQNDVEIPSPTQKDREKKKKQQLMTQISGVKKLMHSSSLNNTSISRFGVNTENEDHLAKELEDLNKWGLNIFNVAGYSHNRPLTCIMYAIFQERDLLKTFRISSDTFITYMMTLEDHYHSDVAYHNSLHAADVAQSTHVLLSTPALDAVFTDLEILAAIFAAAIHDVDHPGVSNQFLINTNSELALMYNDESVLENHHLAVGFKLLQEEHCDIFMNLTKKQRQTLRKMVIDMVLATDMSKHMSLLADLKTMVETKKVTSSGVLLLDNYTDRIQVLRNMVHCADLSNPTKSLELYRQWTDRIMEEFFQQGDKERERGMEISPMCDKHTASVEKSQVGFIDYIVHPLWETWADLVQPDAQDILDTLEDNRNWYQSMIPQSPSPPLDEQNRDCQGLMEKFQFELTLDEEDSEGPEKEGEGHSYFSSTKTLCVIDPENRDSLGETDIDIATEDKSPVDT
Chain of Ubiquitin carboxyl-terminal hydrolase 1 (Homo sapiens) (O94782 whole entry, looked up): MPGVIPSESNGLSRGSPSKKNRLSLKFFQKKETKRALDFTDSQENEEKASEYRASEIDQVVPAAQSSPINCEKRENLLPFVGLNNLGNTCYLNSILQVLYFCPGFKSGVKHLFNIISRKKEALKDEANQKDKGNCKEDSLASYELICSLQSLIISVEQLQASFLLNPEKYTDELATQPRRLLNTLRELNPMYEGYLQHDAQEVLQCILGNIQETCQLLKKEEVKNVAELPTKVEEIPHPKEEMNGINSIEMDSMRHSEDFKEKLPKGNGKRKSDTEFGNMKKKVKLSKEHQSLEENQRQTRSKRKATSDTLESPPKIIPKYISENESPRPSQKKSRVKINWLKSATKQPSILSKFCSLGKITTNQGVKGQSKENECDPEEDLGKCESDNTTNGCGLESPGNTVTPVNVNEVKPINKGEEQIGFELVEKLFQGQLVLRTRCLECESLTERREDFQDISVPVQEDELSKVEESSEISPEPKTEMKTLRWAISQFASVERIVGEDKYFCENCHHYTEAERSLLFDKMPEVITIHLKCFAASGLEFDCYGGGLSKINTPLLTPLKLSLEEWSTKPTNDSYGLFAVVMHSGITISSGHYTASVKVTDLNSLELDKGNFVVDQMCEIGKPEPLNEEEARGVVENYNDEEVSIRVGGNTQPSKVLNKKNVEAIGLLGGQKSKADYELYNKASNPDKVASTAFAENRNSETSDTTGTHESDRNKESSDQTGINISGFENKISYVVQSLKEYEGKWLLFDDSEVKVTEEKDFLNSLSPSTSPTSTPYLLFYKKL
Chain of Cytochrome P450 3A4 (Homo sapiens) (P08684 whole entry, looked up): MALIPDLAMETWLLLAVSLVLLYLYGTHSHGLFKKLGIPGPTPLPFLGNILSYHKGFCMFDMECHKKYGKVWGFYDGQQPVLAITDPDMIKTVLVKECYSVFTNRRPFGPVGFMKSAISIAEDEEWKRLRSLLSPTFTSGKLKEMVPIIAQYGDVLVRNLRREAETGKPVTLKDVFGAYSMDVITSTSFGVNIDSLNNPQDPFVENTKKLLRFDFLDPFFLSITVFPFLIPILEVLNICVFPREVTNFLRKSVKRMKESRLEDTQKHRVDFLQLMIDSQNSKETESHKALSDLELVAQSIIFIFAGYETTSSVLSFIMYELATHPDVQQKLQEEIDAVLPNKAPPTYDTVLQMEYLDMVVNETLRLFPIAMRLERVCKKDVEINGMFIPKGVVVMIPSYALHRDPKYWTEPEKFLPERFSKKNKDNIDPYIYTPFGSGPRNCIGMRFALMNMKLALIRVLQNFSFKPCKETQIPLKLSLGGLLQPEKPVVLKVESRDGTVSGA
Chain of Cytochrome P450 1A2 (Homo sapiens) (P05177 whole entry, looked up): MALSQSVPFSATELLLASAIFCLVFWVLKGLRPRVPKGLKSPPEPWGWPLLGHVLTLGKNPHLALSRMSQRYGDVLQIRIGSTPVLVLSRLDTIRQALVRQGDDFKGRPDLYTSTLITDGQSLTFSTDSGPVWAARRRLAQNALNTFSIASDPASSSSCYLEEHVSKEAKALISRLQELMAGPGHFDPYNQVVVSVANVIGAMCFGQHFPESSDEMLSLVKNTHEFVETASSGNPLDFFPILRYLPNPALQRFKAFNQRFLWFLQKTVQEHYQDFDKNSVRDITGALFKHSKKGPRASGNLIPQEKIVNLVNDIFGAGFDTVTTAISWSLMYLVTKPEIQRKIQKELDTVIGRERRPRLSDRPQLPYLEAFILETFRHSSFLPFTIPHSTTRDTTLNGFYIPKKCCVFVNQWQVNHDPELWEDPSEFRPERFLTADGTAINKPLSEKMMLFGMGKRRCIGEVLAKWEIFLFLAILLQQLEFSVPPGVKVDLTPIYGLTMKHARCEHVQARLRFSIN
Chain of Lysosomal acid glucosylceramidase (Homo sapiens) (P04062 whole entry, looked up): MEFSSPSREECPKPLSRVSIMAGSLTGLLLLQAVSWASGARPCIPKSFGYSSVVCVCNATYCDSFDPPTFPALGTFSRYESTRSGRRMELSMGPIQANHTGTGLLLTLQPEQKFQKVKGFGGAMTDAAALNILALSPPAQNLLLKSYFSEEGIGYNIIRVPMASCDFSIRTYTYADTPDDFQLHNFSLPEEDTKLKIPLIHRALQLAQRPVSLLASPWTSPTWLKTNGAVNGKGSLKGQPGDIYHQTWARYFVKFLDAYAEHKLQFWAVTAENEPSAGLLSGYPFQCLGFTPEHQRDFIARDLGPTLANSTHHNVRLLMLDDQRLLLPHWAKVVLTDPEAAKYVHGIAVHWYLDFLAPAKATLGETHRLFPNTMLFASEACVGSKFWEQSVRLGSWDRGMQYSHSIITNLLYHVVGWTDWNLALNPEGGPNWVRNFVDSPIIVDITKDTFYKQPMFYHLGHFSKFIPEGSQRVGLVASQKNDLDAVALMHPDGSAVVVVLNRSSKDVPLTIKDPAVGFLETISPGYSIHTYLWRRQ
Chain of Cytochrome P450 2C19 (Homo sapiens) (P33261 whole entry, looked up): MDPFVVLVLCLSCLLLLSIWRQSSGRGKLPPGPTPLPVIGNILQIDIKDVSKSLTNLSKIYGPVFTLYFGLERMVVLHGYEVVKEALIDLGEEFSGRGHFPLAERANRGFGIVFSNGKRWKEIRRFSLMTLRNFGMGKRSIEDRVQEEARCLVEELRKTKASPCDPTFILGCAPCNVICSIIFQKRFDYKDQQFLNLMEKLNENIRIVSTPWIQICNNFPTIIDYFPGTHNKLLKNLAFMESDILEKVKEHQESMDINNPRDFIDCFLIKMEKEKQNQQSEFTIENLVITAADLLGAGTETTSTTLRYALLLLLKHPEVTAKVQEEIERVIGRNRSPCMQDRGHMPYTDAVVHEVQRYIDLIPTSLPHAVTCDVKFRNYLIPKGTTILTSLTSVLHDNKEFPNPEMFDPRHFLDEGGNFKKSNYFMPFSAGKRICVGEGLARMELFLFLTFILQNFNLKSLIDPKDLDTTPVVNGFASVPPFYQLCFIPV

N#CCCn1c(=O)c(-c2cccs2)nc2cnc(Nc3ccccc3)nc21
active: Potency [2] 5.01 µM
inactive: Potency [1] > 11.4 µM | activity change, negative = inhibition [3] -22.7% | activity, negative = inhibition [4] -25% | Potency [5] > 9.22 µM | Potency [6] > 46 µM | Potency [7] | Potency [8] | Potency [9] | Potency [10] | Potency [11] | Potency [12] | Potency [13] | outcome [14]

COc1cccc(Cn2c(=O)c(-c3cccs3)nc3cnc(OC)nc32)c1
active: Potency [2] 3.16 µM | Potency [15] 3.16 µM | Potency [16] 3.98 µM
inactive: Potency [1] > 11.4 µM | activity change, negative = inhibition [3] 25.8% | Potency [5] > 9.22 µM | Potency [6] > 46 µM | Potency [9] | Potency [10] | Potency [11] | Potency [12] | outcome [14]

c1ccc(Nc2ncnc3ccc(-c4ccoc4)cc23)cc1
inactive: Potency [1] > 11.4 µM | activity change, negative = inhibition [3] 14.5% | activity, negative = inhibition [4] -4.75% | Potency [5] > 46 µM | Potency [6] > 46 µM | Potency [7] | Potency [8] | Potency [9] | Potency [13] | outcome [14]
active: Potency [2] 1.58 µM | Potency [17] 2 µM | Potency [10] 0.708 µM | Potency [11] 0.631 µM | Potency [12] 0.447 µM

Cn1cc(-c2nc3cnc(N4CCNCC4)nc3n(Cc3ccc(F)cc3)c2=O)c2ccccc21
active: Potency [2] 20 µM | activity change, negative = inhibition [3] 68.4% [activator] | Potency [17] 7.94 µM
inactive: Potency [1] > 11.4 µM | Potency [5] > 9.22 µM | Potency [6] > 46 µM | Potency [8] | Potency [9] | Potency [10] | Potency [11] | Potency [12] | outcome [14]

O=c1c(-c2ccc(F)cc2)nc2cnc(Oc3cccc(Cl)c3)nc2n1C[C@H]1CCCO1
inactive: Potency [1] > 11.4 µM | activity change, negative = inhibition [3] -18.3% | activity, negative = inhibition [4] -26% | Potency [5] > 9.22 µM | Potency [6] > 46 µM | Potency [7] | Potency [8] | Potency [9] | Potency [10] | Potency [11] | Potency [12] | Potency [13] | outcome [14]

O=c1c(-c2ccc(F)cc2)nc2cnc(N3CCOCC3)nc2n1Cc1ccc(F)cc1
active: Potency [2] 20 µM | activity, negative = inhibition [4] 105% [activator] | Potency [18] 0.398 µM
inactive: Potency [1] > 11.4 µM | Potency [5] > 9.22 µM | Potency [6] > 46 µM | Potency [7] | Potency [8] | Potency [10] | Potency [11] | Potency [12] | Potency [13] | outcome [14]
